Measurements from the OligoGym collection.

Target: C20orf54
Test: pooled miR-30 sensor sort-seq; sequence = guide strand
Details: shRNA
Also: reference of the scale not given here.

Sequence	sensor-assay potency score (higher = more potent)
TTTCTCCTCTAGATACCCCTGG	0.0398
TCAGTGACATTGACGCAGGTAG	-0.422
TTGCAGAAGTCCGCGGACGAGA	-1.3
TGAAGAGGTGCAGTCCACCAGG	-0.698
TTGACGTAACTGAGGCAGCCGC	-1.38
TTCCCTTCTAACACCCTTGGGC	0.125
TTCTCCTCTAGATACCCCTGGC	-0.528
TATCTCAGTGACATTGACGCAG	0.229

Target: C21orf70
Test: as above
Details: shRNA

Sequence	sensor-assay potency score (higher = more potent)
TTCTGCACCAAGGCGCTGGGGT	-0.84
TTTTCTGCAACCATTGCTCACG	-0.501
ATTTTCTGCAACCATTGCTCAC	-1.16
TTTTATGGCTTCGATTTTCTGC	-0.59
TTGGTGTTGATGAACGCCCAGT	-0.833
TTTATTGAGCCCCACAACCGAC	-1.2
TCTTCCAGCTGCATCTGCCGGG	-0.496
TTCGATTTTCTGCAACCATTGC	-1.09
TTGCTCACGCCTCAGCTTCATT	-1.27
TTGAGCCCCACAACCGACCAGA	-0.652
TTCTTGGGCAAAACGGTCTTGG	-0.889
TCCAGCTTCTGCACCAAGGCGC	-0.982

Target: C2orf55
Test: as above
Details: shRNA

Sequence	sensor-assay potency score (higher = more potent)
TTATCCTCTTTGTTTTGCCTGG	-0.575
TTTGCCACAATACACTGGCAGT	-1.43
TTTTTGGAAACAGTCTATGAAT	-1.5
TTGAATTTAGATTTTTTCTTTC	-0.493
TTGATGATAAAATCAATCTTTA	-0.855
ATTATTTTTGGAAACAGTCTAT	-0.496
TTTCTGGCAAGTTCCATCCAGG	-0.596
TTGTTTGCCACAATACACTGGC	0.782
TTTCTTTCTGGCAAGTTCCATC	-0.776
TTAGATTTTTTCTTTCCTGTGC	0.654
TTTGTTTGCCACAATACACTGG	-0.196
TTATTTTTGGAAACAGTCTATG	-0.924

Target: C2orf57
Test: as above
Details: shRNA

Sequence	sensor-assay potency score (higher = more potent)
TTCTCCTCAGCAGACTTGGTGG	-0.95
TTGTCCTTGCGTCTTGAACCTG	-1.12
TAGACCTGCTGTCATCCACGTT	-1.17
TTGTCTTTGTCTCCAGATGTTG	-1.39
AACAACTGCACTCTTGTCTTTG	-0.961
ATTTGTGACATCTTGTCTTTAC	-1.19
TGTCCTTGCGTCTTGAACCTGC	0.175
TGACATCTTGTCTTTACCCAGG	-0.635
